Among the data in ChEMBL document CHEMBL4513151, “CO-ADD screening of Institut Català d'Investigació Química (Spain) compounds” are Inhibition values, retold here.

The subject of test [1] is Staphylococcus aureus. As to conditions: Concentration 32 ug.mL-1, ASSAY_TEST Inhibition of Bacterial Growth, detection method Absorption (OD600), MEDIA CAMHB, plate type 384well, NBS, CORNING #3640, time 18 hr.
For test [2], the system named is Escherichia coli. The conditions noted are these: Concentration 32 ug.mL-1, ASSAY_TEST Inhibition of Bacterial Growth, detection method Absorption (OD600), MEDIA CAMHB, plate type 384well, NBS, CORNING #3640, time 18 hr.

Where “and” joins values, the source holds several entries; their conditions need not be identical. Equal values may be shown once. Potency and affinity values are given separately.

For orientation: Inhibition means the relative decrease from the control value, in per cent. Consider `C[C@]12CC[C@@](c3ccccc3)(O1)[C@H]1C=C[C@H](OC(=O)c3ccccc3)[C@H]12`, for which the Inhibition in test [1] (32 ug/mL) is 15.6% and 15.32%; in test [2] (32 ug/mL), -5.43% and -1.36%.

For the compound `C[C@]12CC[C@@](c3ccc4ccccc4c3)(O1)[C@H]1C=C[C@H](OC(=O)c3ccccc3)[C@H]12`, the Inhibition in test [1] is reported as 16.21%; in test [2], -2.58%.

For the compound `C=C1CC(C(=O)OC)(C(=O)OC)C[C@@H]1[C@H](c1ccccc1)n1ccc2ccc(Cl)cc21`, the Inhibition in test [1] came to 17.85%; in test [2], 1.22%.

As to `C[C@]12CC[C@@](C)(O1)[C@H]1C=C[C@H](OC(=O)c3ccccc3)[C@H]12`, the Inhibition in test [1] is recorded as 17.97%; in test [2], 0.47%.

As to `C=C1CC2(COC(C)(C)OC2)C[C@@H]1[C@@H](Nc1ccc(Br)cc1)c1ccccc1`, the figures for the Inhibition in test [1] and in test [2] were 25.91% and 2.09%, respectively.
